In all, about 360,000 compounds went through this assay and about 10,000 (2.8%) were called active. Inconclusive results (about 4%) are left out. Only a selection was taken, and actives are over-represented in it overall. A number with no mark means an inactive call. Calls come from the whole dose curve; as a rule, active = well fitted inhibition curve with a large enough effect; inconclusive = small, poorly fitted or top-dose-only effect; inactive = flat fitted curve, though single readings scatter.
% is set by controls: 0 for no effect and ±100 for the full control effect; potency is the fitted concentration of half-maximal effect.

Serine/threonine-protein kinase PLK1 (Homo sapiens), sequence (P53350 whole entry, looked up, the tested form may be a part): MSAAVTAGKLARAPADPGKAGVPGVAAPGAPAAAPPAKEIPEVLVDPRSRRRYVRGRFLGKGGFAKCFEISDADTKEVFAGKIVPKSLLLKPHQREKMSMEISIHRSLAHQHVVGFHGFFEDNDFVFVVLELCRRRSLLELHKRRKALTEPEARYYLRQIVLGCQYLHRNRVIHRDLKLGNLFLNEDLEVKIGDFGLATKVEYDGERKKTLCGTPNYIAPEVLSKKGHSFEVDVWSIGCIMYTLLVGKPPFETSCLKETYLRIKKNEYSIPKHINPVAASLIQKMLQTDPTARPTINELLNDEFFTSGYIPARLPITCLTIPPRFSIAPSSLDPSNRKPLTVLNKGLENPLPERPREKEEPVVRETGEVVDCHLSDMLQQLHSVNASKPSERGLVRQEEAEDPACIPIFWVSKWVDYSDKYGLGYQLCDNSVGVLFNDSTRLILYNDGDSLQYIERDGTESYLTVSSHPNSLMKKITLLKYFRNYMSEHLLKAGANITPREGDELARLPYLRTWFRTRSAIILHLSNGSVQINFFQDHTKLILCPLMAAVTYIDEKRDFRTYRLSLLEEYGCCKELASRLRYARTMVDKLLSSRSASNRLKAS

This experiment concerns the target Serine/threonine-protein kinase PLK1 (Homo sapiens) (UniProt P53350). Briefly: qHTS for Inhibitors of PLK1-PDB (polo-like kinase 1 - polo-box domain): Primary Screen. For max response, negative = inhibition: series mostly up to about 57 µM. Note: nearly all actives have a fitted effect of over 65% in size. As to conditions: Plk1 PBD binding of FITC phosphopeptide, fluorescence polarization. From the text:
The polo-like kinase 1 (Plk1) is a member of a conserved subfamily of serine / threonine protein kinases that plays a pivotal roles in cell proliferation. It has a C-terminal non-catalytic region called the polo-box domain (PBD) that plays a crucial role in the subcellular localization of the Plk1. […] Furthermore, depletion of the overexpressed Plk1 by RNAi efficiently induces apoptotic cell death in cancer and reduces tumor growth in mouse xenograft models. Thus, targeting Plk1 is an appealing strategy for anti-cancer therapy. Therefore, this project aimed to screen the Molecular Libraries Small Molecule Repository (MLSMR) using a novel approach to find inhibitors that target the Plk1 PBD instead of the conventional N-terminal catalytic domain. This project employed a fluorescence polarization (FP) assay using a FITC-conjugated phospho-9-mer (p-9-mer) peptide and purified human Plk1 PBD protein. The identified small molecule inhibitors of Plk1 PBD can then further be developed into useful tools for biomedical and clinical research that complements or replaces current relevant disease therapy. NIH Chemical Genomics Center [NCGC] NIH Molecular Libraries Probe Centers Network [MLPCN] MLPCN Grant: MH100728 Assay Submitter (PI): Kyung Lee, NCI
Four microliter of 25 nM FITC-p-9-mer + 60 nM Plk1 PBD in buffer solution (final concentrations 25 nM and 60 nM respectively) or 4 uL of 25 nM FITC-p-9-mer (final concentration 25 nM) in buffer will be dispensed into a 1,536 Greiner medium-binding black solid plate. Small molecules at final concentrations of 18 nM to 57 uM and positive control phospho-9-mer (sequence: Ac-PPLHSpTAI-NH2) at final concentrations 26 nM to 57 uM and phospho-13-mer (sequence: Ac-[…]pTAI-NH2) at final concentrations of 1 nM to 2.3 uM will be pin-transferred (23 nL) to the plate via a Kalypsys pin-tool robotics equipped with a 1,536-pin array. The reaction plate will be centrifuged for 1 min at 1000 rpm and incubated at room temperature for 10 min. The FITC fluorescence signals will be read using the PerkinElmer ViewLux plate reader at 480 / 20 nm excitation and 540 / 20 nm S and P polarization emission wavelengths. Reagent bottles will be kept submerged into 4 °C recirculating chiller bath and all liquid lines will be covered with aluminum foil to minimize degradation. Library plates will be screened starting from the lowest to the highest concentrations to minimize compound carryover. Vehicle only plates, with DMSO being pin-transferred instead of compound solutions, will be included regularly throughout the screen to record any systematic shifts in assay signal.
As for `COCC(=O)N(C)C[C@H]1Oc2cc(Br)ccc2S(=O)(=O)N([C@H](C)CO)C[C@H]1C`, the max response, negative = inhibition was 4.87%.

In the case of `CCCC(=O)N1CCC1(C)C(=O)Nc1ccc(-n2cncn2)cc1` (stereo not given), the max response, negative = inhibition was -11.3%.

Consider `Cc1ccccc1N1CC(C(=O)Nc2nnc(SCCC3OCCO3)s2)CC1=O` (stereo not given), for which the Potency was 21.2 µM (active).

In the case of `COc1ccc(OCc2n[nH]c(=S)n2N)cc1`, the Potency is 3.77 µM (active).

With `CCOC(=O)[C@]12CCC=C1N(Cc1ccccc1)C(=O)[C@H](CC(=O)N1CCCC1)C2`, the max response, negative = inhibition is -1.56%.

For `Cc1cc2cc3n(c2nn1)N=C(Cl)CC3`, the max response, negative = inhibition is -3.02%.

As for `CCOC(=O)C1(C)CCCN(C(=O)c2ccc(F)c(Cl)c2)C1` (stereo not given), the max response, negative = inhibition was -9.56%.

On to `O=C(NC(=S)Nc1ccc(Cl)c(C(=O)O)c1)c1cncc(Br)c1`, for which the max response, negative = inhibition was -11.2%.

Consider `NC(=O)C1(C(N)=O)OC1c1ccc(Cl)cc1Cl` (stereo not given), for which the Potency is 16.8 µM (active).

On to `Nc1ccccc1SC(C[N+](=O)[O-])c1ccccc1` (stereo not given), for which the Potency is 0.752 µM (active).

Regarding `CC1(Oc2cccc(F)c2)CCN(Cc2ccccc2OC(F)F)C1` (stereo not given), the max response, negative = inhibition is -10.6%.

`C#Cc1ccc(NC(=O)C2(C)CCN2C(=O)Cc2ccc(-c3ccccc3)cc2)cc1` (stereo not given): the max response, negative = inhibition is 7.1%.

With `CCOC(=O)N1CCN(C(c2ccnc3ccccc23)c2nnnn2-c2c(C)cccc2C)CC1` (stereo not given), the max response, negative = inhibition was 6.16%.

In the case of `Cc1ccc(CNC(=O)Cc2cn(C)c3ccccc23)cc1`, the max response, negative = inhibition is -3.92%.

Consider `C[C@@H]1CCCCO[C@H](CN(C)Cc2ccccc2)[C@@H](C)CN([C@H](C)CO)C(=O)c2cc(NS(=O)(=O)c3ccc(Cl)cc3)ccc2O1`, for which the max response, negative = inhibition is -7.57%.

Regarding `CS(=O)(=O)c1ccc(Cl)c(NC(=O)Nc2ccccc2)c1`, the Potency was 23.8 µM (active).

Regarding `O=CNc1cc(-c2ccc(C(=O)N3CCOCC3)cc2)cn2c(-c3ccc(F)cc3)cnc12`, the max response, negative = inhibition was -25.7%.

For `CCCc1nc2ccccc2n1C(C)C(=O)NC(C)(C)C` (stereo not given), the max response, negative = inhibition is -5.55%.

For `COCCCNC(=O)c1cccc2c(-c3ccc(O)c(OC)c3)coc12`, the max response, negative = inhibition is -12.1%.

For `CCc1nc2c(OCCOc3ccccc3)cccn2c1N(C)C(=O)c1cccs1`, the max response, negative = inhibition was -1.33%.

On to `C#CCN1C(=O)C(O)(CC(=O)c2cc(OC)ccc2OC)c2ccccc21` (stereo not given), for which the max response, negative = inhibition is -9.34%.

In the case of `Nc1ccc(-c2nnc(-c3ccc(-c4ccccc4)cc3)o2)cc1`, the Potency is 13.4 µM (active).

`Cc1nc2ccc(NC(=S)N3CCC(C)CC3)cc2nc1C`: the max response, negative = inhibition is 0.665%.

`Cc1ccc(-n2c(SCC(=O)Nc3ccc4c(c3)OCO4)nnc2-c2ccccn2)cc1`: the max response, negative = inhibition is -3.49%.

In the case of `C=CCn1c(=S)[nH]c2nc3c(cc2c1=O)COC(C)(C)C3`, the max response, negative = inhibition was 1.98%.

For the compound `COc1ccccc1NC(=O)C(CC(=O)O)Cc1cc(C)cc(C)c1` (stereo not given), the max response, negative = inhibition was -4.75%.

On to `O=C(NCc1cccnc1)Nc1ccccc1F`, for which the max response, negative = inhibition is -0.233%.

Turning to `Cc1cc(C)c(NC(=O)CN2CCCCCC2)c(C)c1`, the max response, negative = inhibition is -2.23%.

Regarding `CCOC(=O)C1=CC[C@@H](c2ccccc2)N(S(=O)(=O)c2ccc(C)cc2)[C@H]1c1cccc(OC)c1`, the max response, negative = inhibition was -10.4%.

With `Cc1cccc(N2C(=O)SC(N(CC(=O)O)c3cccc(C)c3)C2=O)c1` (stereo not given), the max response, negative = inhibition is -27.2%.

On to `CCN1C(=O)N[C@@H](c2ccccc2)C(C(=O)OC)=C1C`, for which the max response, negative = inhibition was -12.3%.

For `Cc1ccc(OC(=O)CCC(=O)Nc2ccc(Br)cc2)cc1`, the max response, negative = inhibition was -3.3%.

Take `COc1ccc(-c2ccc(C(=O)NC(C)C)c3occc23)c(C)c1`: the max response, negative = inhibition was -5.99%.

With `NC(=O)CSc1nnc(-c2cccc(S(=O)(=O)N3CCOCC3)c2)o1`, the max response, negative = inhibition is -12.4%.

On to `CCn1c(SCC(=O)Nc2sc(C)c(C)c2C#N)nnc1C1CC1`, for which the max response, negative = inhibition was -26.7%.

As for `COC(=O)c1ccccc1N=Nc1c(C)[nH][nH]c1=O`, the Potency is 23.8 µM (active).

Turning to `C[C@H]1CN([C@@H](C)CO)C(=O)c2cc(-c3cccc(F)c3)cnc2O[C@@H]1CN(C)S(C)(=O)=O`, the max response, negative = inhibition is -9.21%.

On to `CCCS(=O)(=O)NC(=O)C1(C)CCN(C(=O)c2sccc2C)C1` (stereo not given), for which the max response, negative = inhibition was -7.96%.

Consider `COc1ccc(NC(=O)CSc2ncnc3[nH]ncc23)cc1`, for which the Potency was 3.77 µM (active).

As to `Cc1cccc(C)c1NC(=S)N1CCCCCC1`, the max response, negative = inhibition was -6.23%.

Consider `Cc1ccccc1C(=O)Nc1ccccc1NC(=O)c1ccccc1C`, for which the max response, negative = inhibition is -16.3%.

Consider `Cc1cccc(C)c1Cn1c(C)c(C(=O)NCc2cccc(Cl)c2)sc1=O`, for which the max response, negative = inhibition is -19.8%.

Regarding `O=C(COc1ccccc1)Nc1ccc(F)cc1`, the max response, negative = inhibition is -17.9%.

For `CCN(CC)CCn1cnc2c1c(=O)[nH]c(=O)n2Cc1ccccc1`, the max response, negative = inhibition was -4.34%.

For the compound `O=Nc1c(O)cc(O)c2ccccc12`, the max response, negative = inhibition is -5.49%.

These data come from PubChem BioAssay AID720504 (National Center for Advancing Translational Sciences (NCATS), 2013).
